According to PubChem BioAssay AID1159580 (chemical genetic matrix, 2015):
Among all 5,500 compounds or so, about 2,000 (36%) were called active. About 18% were inconclusive and are not listed. Cut-off read from the data, not from the text of the source: active = normalized growth mostly below about 0.91 (no sharp cut-off); inconclusive = no clear call, values can overlap the other calls; inactive = mostly above about 0.92. This is one part of the list.

Experiment: chemical genetic growth profiling, strain panel (AID 1159580);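 note: tested at 20 µM; growth read once vehicle control cultures reached saturation at 30 °C; 1 = growth at the plate median or of vehicle wells; lower values mean less growth of the strain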
Conditions: growth OD

Measured: normalized growth

C=C[C@H]1CN2CC[C@H]1C[C@@H]2[C@H](O)c1ccnc2ccccc12
inactive: S. cerevisiae deletion strains, locus YKL009W, strain mrt4, hits give low values 0.976 | S. cerevisiae deletion strains, locus YKL068W, hits give low values 0.979 | S. cerevisiae deletion strains, locus YKL085W, strain MDH1 (second series), hits give low values 0.972 | S. cerevisiae deletion strains, locus YKL085W, strain MDH1, hits give low values 0.972 | S. cerevisiae deletion strains, locus YKL160W, strain elf1, hits give low values 0.991 | S. cerevisiae deletion strains, locus YKL190W, strain CNB1, hits give low values 0.99 | S. cerevisiae deletion strains, locus YKR001C, strain vps1, hits give low values 0.997 | S. cerevisiae deletion strains, locus YKR026C, strain gcn3, hits give low values 0.991 | S. cerevisiae deletion strains, locus YKR091W, strain srl3, hits give low values 0.979 | S. cerevisiae deletion strains, locus YLL001W, strain dnm1, hits give low values 0.989 | S. cerevisiae deletion strains, locus YLL026W, hits give low values 0.995 | S. cerevisiae deletion strains, locus YLL041C, strain sdh2, hits give low values 0.987 | S. cerevisiae deletion strains, locus YLR027C, strain aat2, hits give low values 0.992 | S. cerevisiae deletion strains, locus YLR039C, strain RIC1, hits give low values 0.98 | S. cerevisiae deletion strains, locus YLR058C, strain SHM2, hits give low values 0.992 | S. cerevisiae deletion strains, locus YLR102C, strain apc9, hits give low values 0.988 | S. cerevisiae deletion strains, locus YLR113W, strain HOG1, hits give low values 0.967 | S. cerevisiae deletion strains, locus YLR221C, strain rsa3, hits give low values 1.02 | S. cerevisiae deletion strains, locus YLR258W, strain gsy2, hits give low values 0.991 | S. cerevisiae deletion strains, locus YLR262C, strain YPT6 (second series), hits give low values 1.01 | S. cerevisiae deletion strains, locus YLR262C, strain YPT6, hits give low values 0.983 | S. cerevisiae deletion strains, locus YLR268W, strain sec22, hits give low values 0.937 | S. cerevisiae deletion strains, locus YLR320W, strain mms22, hits give low values 0.998 | S. cerevisiae deletion strains, locus YLR330W, strain CHS5, hits give low values 0.986 | S. cerevisiae deletion strains, locus YLR342W, strain FKS1 (second series), hits give low values 1.11 | S. cerevisiae deletion strains, locus YLR342W, strain FKS1, hits give low values 0.984 | S. cerevisiae deletion strains, locus YLR357W, strain rsc2, hits give low values 0.976 | S. cerevisiae deletion strains, locus YLR370C, strain arc18, hits give low values 0.994 | S. cerevisiae deletion strains, locus YLR371W, strain rom2, hits give low values 0.977 | S. cerevisiae deletion strains, locus YLR384C, strain iki3, hits give low values 0.995 | S. cerevisiae deletion strains, locus YLR418C, strain cdc73, hits give low values 0.982 | S. cerevisiae deletion strains, locus YML016C, strain PPZ1, hits give low values 0.999 | S. cerevisiae deletion strains, locus YML032C, strain rad52, hits give low values 0.968 | S. cerevisiae deletion strains, locus YML120C, strain ndi1, hits give low values 1.01 | S. cerevisiae deletion strains, locus YML124C, strain tub3, hits give low values 0.986 | S. cerevisiae deletion strains, locus YMR058W, strain fet3, hits give low values 0.982 | S. cerevisiae deletion strains, locus YMR078C, strain ctf18, hits give low values 0.983 | S. cerevisiae deletion strains, locus YMR125W, strain sto1, hits give low values 0.977 | S. cerevisiae deletion strains, locus YMR129W, hits give low values 0.988 | S. cerevisiae deletion strains, locus YMR205C, strain PFK2, hits give low values 0.988 | S. cerevisiae deletion strains, locus YMR223W, strain ubp8, hits give low values 1.01 | S. cerevisiae deletion strains, locus YMR231W, strain pep5, hits give low values 0.979 | S. cerevisiae deletion strains, locus YMR263W, strain SAP30, hits give low values 0.989 | S. cerevisiae deletion strains, locus YMR307W, strain GAS1, hits give low values 1.09 | S. cerevisiae deletion strains, locus YNL067W, strain RPL9B, hits give low values 0.977 | S. cerevisiae deletion strains, locus YNL071W, strain lat1, hits give low values 0.988 | S. cerevisiae deletion strains, locus YNL128W, strain TEP1, hits give low values 0.982 | S. cerevisiae deletion strains, locus YNL153C, strain GIM3, hits give low values 0.991 | S. cerevisiae deletion strains, locus YNL183C, strain NPR1, hits give low values 0.951 | S. cerevisiae deletion strains, locus YNL209W, strain ssb2, hits give low values 0.995 | S. cerevisiae deletion strains, locus YNL233W, strain BNI4, hits give low values 0.985 | S. cerevisiae deletion strains, locus YNL248C, strain rpa49, hits give low values 0.982 | S. cerevisiae deletion strains, locus YNL250W, strain rad50, hits give low values 0.986 | S. cerevisiae deletion strains, locus YNL271C, strain bni1, hits give low values 0.983 | S. cerevisiae deletion strains, locus YNL298W, strain CLA4, hits give low values 0.985 | S. cerevisiae deletion strains, locus YNL307C, strain MCK1, hits give low values 0.992 | S. cerevisiae deletion strains, locus YNL322C, strain KRE1 (second series), hits give low values 0.975 | S. cerevisiae deletion strains, locus YNL322C, strain KRE1, hits give low values 0.992 | S. cerevisiae deletion strains, locus YNR049C, strain mso1, hits give low values 0.986 | S. cerevisiae deletion strains, locus YNR052C, strain pop2, hits give low values 0.992 | S. cerevisiae deletion strains, locus YOL006C, strain TOP1, hits give low values 0.992 | S. cerevisiae deletion strains, locus YOL012C, strain htz1 1.51 | S. cerevisiae deletion strains, locus YOL147C, strain pex11, hits give low values 0.979 | S. cerevisiae deletion strains, locus YOR001W, strain rrp6, hits give low values 1.01 | S. cerevisiae deletion strains, locus YOR061W, strain CKA2, hits give low values 0.986 | S. cerevisiae deletion strains, locus YOR069W, strain VPS5, hits give low values 0.997 | S. cerevisiae deletion strains, locus YOR070C, strain gyp1, hits give low values 1 | S. cerevisiae deletion strains, locus YOR080W, strain dia2, hits give low values 0.985 | S. cerevisiae deletion strains, locus YOR083W, strain WHI5, hits give low values 0.991 | S. cerevisiae deletion strains, locus YOR106W, strain vam3, hits give low values 0.999 | S. cerevisiae deletion strains, locus YOR136W, strain idh2, hits give low values 1 | S. cerevisiae deletion strains, locus YOR144C, strain elg1, hits give low values 0.983 | S. cerevisiae deletion strains, locus YOR184W, strain ser1, hits give low values 0.982 | S. cerevisiae deletion strains, locus YOR231W, strain MKK1, hits give low values 0.983 | S. cerevisiae deletion strains, locus YOR265W, strain rbl2, hits give low values 1 | S. cerevisiae deletion strains, locus YOR270C, strain vph1, hits give low values 1 | S. cerevisiae deletion strains, locus YOR290C, strain snf2, hits give low values 0.982 | S. cerevisiae deletion strains, locus YOR316C, strain cot1, hits give low values 0.972 | S. cerevisiae deletion strains, locus YPL051W, strain arl3, hits give low values 0.994 | S. cerevisiae deletion strains, locus YPL055C, strain LGE1, hits give low values 0.997 | S. cerevisiae deletion strains, locus YPL078C, strain atp4, hits give low values 0.99 | S. cerevisiae deletion strains, locus YPL106C, strain sse1, hits give low values 0.967 | S. cerevisiae deletion strains, locus YPL240C, strain hsp82, hits give low values 0.999 | S. cerevisiae deletion strains, locus YPL241C, strain CIN2, hits give low values 0.989 | S. cerevisiae deletion strains, locus YPL256C, strain CLN2, hits give low values 0.978 | S. cerevisiae deletion strains, locus YPR119W, strain clb2, hits give low values 0.974 | S. cerevisiae deletion strains, locus YPR141C, strain kar3, hits give low values 0.981 | S. cerevisiae deletion strains, locus YPR163C, strain tif3, hits give low values 0.977 | S. cerevisiae deletion strains, locus YPR167C, strain met16, hits give low values 0.979 | S. cerevisiae deletion strains, strain wtn01, hits give low values 0.98 | S. cerevisiae strains, strain wild type, hits give low values 1
